Bioassay records: PubChem, several laboratories
CF NFkB block: blocks PAF-induced NF-kB reporter in cystic fibrosis cells. hit rate 0.86% among 360,000. KKLEB NF-kB-GFP reporter, GFP fluorescence overnight. inhibition, % at 5 µM;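 active = at least 50% inhibition at 5 µM, scaled per plate between neutral and stimulator controls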;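 note: PAF is a Pseudomonas aeruginosa culture filtrate used as stimulus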
MITF TRPM1 inh: MITF TRPM1 promoter inhibition in SK-MEL-5 cells; hit rate 0.83% among 330,000; SK-MEL-5 TRPM1 promoter luciferase, 24 h; inhibition, % at 12.5 µM;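 active = mean inhibition across replicates of 60% or more, whatever share of single replicates reaches that level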
KKLEB tox: reduces viability of KKLEB cystic fibrosis airway cells; activity change (cytotoxicity), % at 5 µM; AID 602141; hit rate 0.36% among 360,000; KKLEB CF airway cells viability, ATPlite luminescence, overnight; active compounds read low; cells stimulated with P. aeruginosa culture filtrate;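 active = corrected activity change at or below -50% at 5 µM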
HIF-2a block: inhibitors of HIF-2a; hit rate 0.72% among 360,000; 786-0 RCC cells HIF-2a reporter, luciferase luminescence, overnight; inhibition, % at 18.8 µM;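 active = inhibition of the luminescence signal of 40% or more relative to plate controls, in a single-dose primary screen at 18.75 µM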
Peg3 promoter: reduces Peg3 promoter-driven luciferase expression in HeLa; inhibition, % at 20 µM; AID 588405; HeLa PEG-Prom luciferase reporter, luminescence, overnight; hit rate 1.7% among 360,000;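 active = inhibition of at least 50% at 20 µM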
Shn3 3UTR inh: reduces Shn3 3'UTR luciferase signal in osteoblasts; inhibition, % at 12.5 µM; hit rate 0.52% among 360,000; AID 588674; Clone20 osteoblast Shn3 3'UTR firefly luciferase, 24 h;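 active = mean inhibition of at least 75% with every replicate also reaching 75%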
Hits are given with their value; 0 = inactive; - = no result given. In the library only some 2.7% were active in any assay of this set; here they are far more common.

SMILES	CF NFkB block	MITF TRPM1 inh	KKLEB tox	HIF-2a block	Peg3 promoter	Shn3 3UTR inh
CCCCCCSc1cccc(-c2nc3ccccn3c2NCc2ccccc2)c1	0	0	0	0	74	0
Cc1cnc(CNC(=O)c2csc([C@@H]3O[C@H](CO)[C@H](O)[C@H](O)[C@H]3O)n2)cn1	0	-	0	0	0	0
CN1CCN(c2ccc(CNC(=O)c3ccc(-c4ccc(F)c(F)c4)c4ccoc34)cc2)CC1	0	-	0	0	63	0
CCOC(=O)C1(C)CCCN(C(=O)c2cccc(OC(F)(F)F)c2)C1 (stereo unspecified)	0	-	0	0	0	0
COc1ccccc1NC(=O)Cc1nc(=O)[nH]c(=O)[nH]1	0	-	0	0	0	0
CC(N)c1csc(Nc2nncc3ccccc23)n1 (stereo unspecified)	0	-	0	0	0	0
Cc1nn(C)c(C)c1NC(=O)CSc1nc(-c2ccccc2Cl)nc2c1cnn2-c1ccccc1	0	0	0	0	65	0
CCNC1=C(Cl)C(=O)c2ccccc2C1=O	0	74	0	67	0	0
CCC(=O)OCC(=O)[C@@]1(OC(=O)CC)[C@@H](C)C[C@H]2[C@@H]3CCC4=CC(=O)C=C[C@]4(C)[C@@]3(Cl)[C@@H](O)C[C@@]21C	67	0	0	0	0	0
Cc1cc(C)cc(CC(=O)N2CCC2(C)C(=O)NS(=O)(=O)c2cc(C)ccc2F)c1 (stereo unspecified)	0	-	0	0	0	0
Cc1ccc(NC(=O)CSc2nnnn2-c2ccc3c(c2)OCO3)cc1C	65	0	-54	0	0	0
COc1cc(C)c2sc3ccccc3c(=O)c2c1NCCN(C)C	0	-	0	0	100	0
CCCn1nc(C(=O)Nc2nnc(C3CC3)s2)c2ccccc2c1=O	0	0	0	0	0	0
CC1=C(CC(=O)c2ccccc2)C(=O)c2ccccc2C1=O	77	66	0	0	0	0
CCN1/C(=C/c2ccc3cc(C)ccc3[n+]2C)Sc2ccc3sccc3c21	0	77	0	42	111	91
COCC1CCN(C(=O)c2cc(COc3ccc4ncccc4c3)on2)CC1	0	0	0	0	0	86
Cc1ccc(N=N/C(=C\O)C(=O)c2ccc(Cl)cc2)cc1	76.2	0	-56.9	0	75.1	0
COc1cccc(-n2c(SCC(=O)N3CCOCC3)nc3c([nH]c4ccccc43)c2=O)c1	0	0	-55	0	0	0
O=C1C=CC(=NN=C(c2ccccc2)c2ccccc2)C=C1	0	-	0	0	0	0
COc1ccc(S(=O)(=O)NC(=O)C2(C)CCN2C(=O)c2c(C)noc2C)cc1 (stereo unspecified)	0	-	0	0	0	0
Cc1ccc(CN(Cc2cc3cccc(C)c3[nH]c2=O)C(=S)NCCCN(C)C)cc1	0	0	0	0	87	0
C=CCC(NC(=O)N(C)C)(C(C)=O)C(=O)OC (stereo unspecified)	-	-	-	0	-	-
CCn1cc(CN(C)S(=O)(=O)c2ccc3ccccc3c2)c(C)n1	0	0	0	0	0	90
C[C@H](CO)N1C[C@H](C)[C@@H](CN(C)S(=O)(=O)c2cccs2)OCc2cnnn2CCCC1=O	0	-	0	0	0	0
O=C(CCCCCCC(=O)Nc1ccccc1)NO	-	84.2	-	0	0	0
SMILES	CF NFkB block	MITF TRPM1 inh	KKLEB tox	HIF-2a block	Peg3 promoter	Shn3 3UTR inh
O=c1c2ccccc2sc2c(CO)ccc(NCCN3CCCCC3)c12	0	0	0	55	88	0
COc1ccccc1/C=C/C(=O)c1ccccc1	0	0	0	0	0	0
Cc1ccc(-c2nnc(SCCC(=O)N3CCOCC3)o2)cc1	0	0	0	0	0	0
CCCCC(=O)N(C)c1c(CC)nc2c(OCc3cc(Cl)cc(Cl)c3)cccn12	0	-	0	0	0	0
O=C1NC(Cc2ccccc2)c2nc3cc(Cl)ccc3c(=O)n2-c2ncccc21 (stereo unspecified)	0	-	0	0	0	0
COc1cc(CNC(C)(C)CO)cc(Br)c1OCc1ccc(Cl)cc1Cl	0	0	0	0	90	0
COc1cc2[nH]c3c(N4CCN(c5ccccn5)CC4)ncnc3c2cc1OC	0	0	0	0	100	0
Fc1cccc(CNc2ncnc3ccc(-c4ccc5c(c4)OCO5)cc23)c1	0	0	0	0	0	0
CCCCN(C=O)c1c(CC)nc2c(OCc3ccc(Cl)cc3)cccn12	0	-	0	0	0	0
